PubChem BioAssay AID1851 (National Center for Advancing Translational Sciences (NCATS), 2009)
About 4,000 (25%) of roughly 16,000 compounds were called active. Roughly 26% stayed inconclusive and do not appear here. Calls follow the shape of the dose curve; as a rule, active = well fitted curve in the direction sought with a large enough effect; inconclusive = small, poorly fitted or top-dose-only effect, or effect the other way; inactive = no such curve, though single readings can be large or run the other way. A selection follows.

biological target: Cytochrome P450 2C9 (Homo sapiens) (UniProt P11712); test: Cytochrome panel assay with activity outcomes; conditions: recombinant CYP, pro-luciferin dealkylation, luminescence, p450-cyp2c9; series mostly up to 57.1 µM
Sequence (P11712 whole entry, looked up): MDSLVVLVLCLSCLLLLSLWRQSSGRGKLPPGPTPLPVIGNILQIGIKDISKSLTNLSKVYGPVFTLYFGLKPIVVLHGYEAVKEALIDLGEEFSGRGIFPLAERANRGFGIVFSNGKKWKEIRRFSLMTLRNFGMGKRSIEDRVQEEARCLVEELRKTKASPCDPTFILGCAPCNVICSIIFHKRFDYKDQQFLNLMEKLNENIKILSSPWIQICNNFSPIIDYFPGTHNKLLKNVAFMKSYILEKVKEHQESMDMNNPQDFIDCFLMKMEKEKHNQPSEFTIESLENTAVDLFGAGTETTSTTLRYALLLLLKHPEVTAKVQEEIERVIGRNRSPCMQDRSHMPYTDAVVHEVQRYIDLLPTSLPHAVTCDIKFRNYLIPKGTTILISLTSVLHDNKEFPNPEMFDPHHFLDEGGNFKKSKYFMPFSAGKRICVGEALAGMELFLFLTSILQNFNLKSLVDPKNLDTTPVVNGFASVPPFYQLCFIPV
% is scaled to controls: 0 for no effect and ±100 for the full control effect.

Row | Compound | AC50 | activity, negative = inhibition
1 | Cc1ccccc1N1CCN(C(=O)c2ccccc2NC(=O)/C=C\C(=O)O)CC1 | 14.1 µM (active) | 
2 | Cc1ccc(NC2=NC(c3ccccc3)n3c(nc(C)cc3=O)N2)c(C)c1 (stereo not drawn) | 35.5 µM (active) | 
3 | Cn1cc(-c2nc3cnc(N4CCNCC4)nc3n(Cc3ccc(F)cc3)c2=O)c2ccccc21 | 10 µM (active) | 
4 | CNC(=O)Oc1ccc2c(c1)[C@@]1(C)CCN(C)[C@@H]1N2C | inactive | 
5 | O=C(c1cccc(F)c1)N1CCC2(CC1)CCN(c1ccccc1)CC2 | inactive | 
6 | Cc1ccc(S(=O)(=O)N[C@H](CN)C(=O)O)cc1 |  | -0.685% [at 11.4 µM] (inactive)
7 | COC(Cc1nnc(SC)n1-c1ccc(Cl)cc1)OC | inactive | 
8 | Cc1c(/C=C2\SC(=O)N(CC(=O)Nc3ccc4c(c3)OCO4)C2=O)c2ccccc2n1C | inactive | 
9 | O=[N+]([O-])c1cccc2c[nH]nc12 | inactive | 
10 | C[C@@H]1CCc2cc(F)cc3c(=O)c(C(=O)O)cn1c23 | inactive | 
11 | COc1ccc(NC(=O)C23CC4CC(C2)CC(n2cnc(Br)n2)(C4)C3)c(C)c1 | inactive | 
12 | COC(=O)c1ccccc1NS(=O)(=O)c1ccc2c3c(cccc13)C(=O)N2 | 0.178 µM (active) | 
13 | COc1cc(N)c(Cl)cc1C(=O)CCC1CCN(CCNS(C)(=O)=O)CC1 | 0.251 µM (active) | 
14 | COc1ccc(-n2c(=O)c(-c3ccccc3)nc3cnc(N4CCOCC4)nc32)cc1 | inactive | 
15 | O=c1cc(CO)oc(CN2CCCC2)c1O | inactive | 
16 | Oc1cc(O)c2c(c1)O[C@H](c1ccc(O)c(O)c1)[C@H](O)C2 | inactive | 
17 | FC(F)(F)c1ccccc1-c1cncnc1NCc1cccs1 |  | -5.24% [at 2.29 µM] (inactive)
18 | C=CC[C@H](N)C(=O)O | inactive | 
19 | CC(C)NC[C@H](O)c1ccc2ccccc2c1 | inactive | 
20 | COc1cccc(CSc2nnc(C(F)(F)F)n2Cc2ccc(F)cc2)c1 | 11.2 µM (active) | 

Row | Compound | AC50 | activity, negative = inhibition
21 | COCCn1c(=O)c(-c2cc(F)cc(F)c2)nc2cnc(N(C)C)nc21 | inactive | 
22 | CCn1c(C)nc2cc(S(=O)(=O)C(F)F)ccc21 | inactive | 
23 | COc1cc(C)ccc1OCCOc1cc(C)ccc1Cl | 0.794 µM (active) | 
24 | O=c1ccc2cc(O)c(O)cc2o1 | inactive | 
25 | CCc1cccc2c3c([nH]c12)[C@@](CC)(CC(=O)O)OCC3 |  | -43.4% [at 25.6 µM] (inactive)
26 | CC(=O)OC[C@H]1O[C@@H](O/N=C2/[C@H]3O[C@@H]3[C@@H](O)[C@H]3[C@H]2CCn2c(=O)n(-c4ccccc4)c(=O)n23)[C@H](OC(C)=O)[C@@H](OC(C)=O)[C@@H]1OC(C)=O |  | 10.3% [at 11.4 µM] (inactive)
27 | Cc1ccccc1N1CCN(S(=O)(=O)C[C@@]23CC[C@H](C[C@H]2NC(=O)[C@@H](N)CCS(C)(=O)=O)C3(C)C)CC1 | inactive | 
28 | CCOC(=O)c1cnc(-c2ccccc2)nc1Oc1ccccc1 | 6.31 µM (active) | 
29 | Cc1ccccc1C(=O)c1cccn1CC(=O)NCc1ccco1 | inactive | 
30 | NCCS | inactive | 
31 | O=c1c(-c2cc(F)cc(F)c2)nc2cnc(N3CCOCC3)nc2n1C[C@H]1CCCO1 | inactive | 
32 | CCOC(=O)CCN1C(=O)[C@H]2[C@H]3[C@H](O)[C@H](O)C/C(=N/OC/C=C(\C)CCC=C(C)C)[C@@H]3CC[C@@H]2C1=O |  | 7.78% [at 11.4 µM] (inactive)
33 | CCC(=O)NC(=S)N1CCN(c2ccc([N+](=O)[O-])cc2Cl)CC1 | inactive | 
34 | CC(=O)OCC(=O)[C@@]1(OC(C)=O)[C@H](C)C[C@H]2[C@@H]3C[C@H](F)C4=CC(=O)C=C[C@@]4(C)[C@]3(F)[C@H](O)C[C@@]21C |  | -50.1% [at 25.6 µM] (inactive)
35 | CCOC(=O)NCN1C(=O)C2C3C=CC(C3)C2C1=O (stereo not drawn) | inactive | 
36 | Cc1ccccc1/C=N\NC(=O)c1csnn1 | inactive | 
37 | CC1=NN(c2ccccc2)C(=O)C1 | inactive | 
38 | C[N+]1(C)CCC(OC(=O)C(c2ccccc2)c2ccccc2)CC1 | inactive | 
39 | COC(=O)c1sccc1-c1ccc(C(=O)Nc2cccnc2)o1 | 5.01 µM (active) | 
40 | Cc1cccc(C)c1NC(=O)CCN1C(=O)C2C3CCC(C3)C2C1=O (stereo not drawn) | inactive | 

Row | Compound | AC50 | activity, negative = inhibition
41 | COc1ccccc1Nc1nc(-c2sc(NC(=O)c3ccccc3)nc2C)cs1 | 2.24 µM (active) | 
42 | CC(C)n1c(N2CCN(C(=O)Nc3ccccc3)CC2)nc2ccccc21 | 6.31 µM (active) | 
43 | Nc1ncnc2c1nc(-c1ccccc1)n2[C@H]1O[C@@H](CO)[C@@H](O)[C@H]1O |  | 9.27% [at 11.4 µM] (inactive)
44 | Cc1c(Nc2ncccc2C(=O)O)cccc1C(F)(F)F | inactive | 
45 | CCc1c(C)nc2ncnn2c1NCCc1ccc(OC)cc1 | 1.58 µM (active) | 
46 | Cc1ccc(NC(=O)Nc2nc(-c3ccc(C)s3)cs2)cc1 | 3.55 µM (active) | 
47 | Cc1ccc(NC(=O)CCc2ccc(S(=O)(=O)NC3CCCCC3)cc2)cc1 | 3.98 µM (active) | 
48 | NNC(=O)c1ccncc1 | inactive | 
49 | COc1cc(NC(=S)Nc2ccc(S(=O)(=O)N3CCOCC3)cc2)cc(OC)c1OC | 15.8 µM (active) | 
50 | O=C(Nc1ccc2nc(SCc3ccc(Cl)cc3)sc2c1)c1ccccc1C(=O)N1CCOCC1 | inactive | 
51 | C[C@@]1(C(=O)O)NCCc2cc(O)c(O)cc21 | inactive | 
52 | O=C1CCCC=C1[C@@H](O)CCOC(c1ccccc1)(c1ccccc1)c1ccccc1 | 0.794 µM (active) | 
53 | CCN1C(=O)[C@H]2[C@H]3[C@H](O)[C@H](O)C/C(=N/O[C@@H]4O[C@@H](COC(C)=O)[C@@H](OC(C)=O)[C@@H](OC(C)=O)[C@H]4OC(C)=O)[C@H]3CC[C@@H]2C1=O |  | 23.1% [at 11.4 µM] (inactive)
54 | CCCCC(=O)NC(Nc1cc(C)ccn1)(C(=O)OCC)C(F)(F)F (stereo not drawn) | 22.4 µM (active) | 
55 | COc1ccc(-n2c(-c3cnccn3)n[nH]c2=S)cc1 | inactive | 
56 | CN1CCN(c2ccc([N+](=O)[O-])cc2S(=O)(=O)N2CCOCC2)CC1 | inactive | 
57 | O=C1C(C2=NC(C(=O)O)C3C(=O)N(c4ccc(Cl)cc4)C(=O)C23)=C(O)c2ccccc21 (stereo not drawn) | inactive | 
58 | CCCN(CCC)CCCNC(=O)c1cc2cc3ccc(OC)cc3nc2o1 | inactive | 
